Assay results taken from PubChem BioAssay AID1159580 (chemical genetic matrix, 2015).
Several values for one entry are separate records, joined by “and”; a condition that tells them apart may be missing. Equal values may be shown once. Hit rate of the full screen: of about 5,500 compounds, about 2,000 (36%) were called active. Roughly 18% stayed inconclusive and do not appear here. Rule as the data show it: active = normalized growth mostly below about 0.91 (no sharp cut-off); inconclusive = no clear call, values can overlap the other calls; inactive = mostly above about 0.92. The list shows a part of the results.

Assay: chemical genetic growth profiling, strain panel (AID 1159580);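 also: tested at 20 µM; growth read once vehicle control cultures reached saturation at 30 °C; 1 = growth at the plate median or of vehicle wells; lower values mean less growth of the strain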
Details: S. cerevisiae deletion strains, growth OD

Measured: normalized growth

O=c1[nH]cnc2nc[nH]c12
inactive: locus YAL021C, strain ccr4, stronger effect = lower value 1.04 | locus YAL026C, strain drs2, stronger effect = lower value 1.02 | locus YAL030W, strain snc1, stronger effect = lower value 1.03 | locus YBL061C, strain skt5, stronger effect = lower value 1.02 | locus YBR009C, strain hhf1, stronger effect = lower value 1.01 | locus YBR021W, strain FUR4, stronger effect = lower value 0.972 | locus YBR023C, strain chs3, stronger effect = lower value 1.01 | locus YBR171W, strain sec66, stronger effect = lower value 1.04 | locus YBR229C, strain ROT2, stronger effect = lower value 0.992 | locus YBR231C, strain swc5, stronger effect = lower value 1.02 | locus YBR279W, strain paf1, stronger effect = lower value 1.01 | locus YCL011C, strain gbp2, stronger effect = lower value 1.03 | locus YCL016C, strain dcc1, stronger effect = lower value 1.01 | locus YCL029C, strain bik1, stronger effect = lower value 0.977 | locus YCL061C, strain MRC1, stronger effect = lower value 1.01 | locus YCL069W, strain vba3, stronger effect = lower value 1.01 | locus YCR088W, strain abp1, stronger effect = lower value 1.02 | locus YDL005C, strain med2, stronger effect = lower value 1.02 | locus YDL035C, strain GPR1, stronger effect = lower value 1.01 | locus YDL040C, strain nat1, stronger effect = lower value 1 | locus YDL074C, strain BRE1, stronger effect = lower value 0.986 | locus YDL101C, strain DUN1, stronger effect = lower value 0.999 | locus YDL134C, strain PPH21, stronger effect = lower value 1 | locus YDL185W, strain tfp1, stronger effect = lower value 0.979 | locus YDL192W, strain arf1, stronger effect = lower value 0.994 | locus YDR001C, strain nth1, stronger effect = lower value 1.01 | locus YDR069C, strain doa4, stronger effect = lower value 1.04 | locus YDR101C, strain arx1, stronger effect = lower value 0.973 | locus YDR137W, strain rgp1, stronger effect = lower value 1.07 | locus YDR150W, strain NUM1, stronger effect = lower value 1 | locus YDR159W, strain sac3, stronger effect = lower value 1.03 | locus YDR162C, strain NBP2, stronger effect = lower value 1.04 | locus YDR195W, strain ref2 1.01 | locus YDR297W, strain sur2, stronger effect = lower value 1.04 | locus YDR318W, strain mcm21, stronger effect = lower value 0.984 | locus YDR334W, strain swr1, stronger effect = lower value 1.03 | locus YDR335W, strain msn5, stronger effect = lower value 1.02 | locus YDR388W, stronger effect = lower value 0.983 | locus YDR392W, strain spt3, stronger effect = lower value 1.01 | locus YDR502C, strain sam2, stronger effect = lower value 1 | locus YEL003W, strain gim4, stronger effect = lower value 1.01 | locus YEL037C, strain rad23, stronger effect = lower value 1.01 | locus YEL061C, strain CIN8 (second series), stronger effect = lower value 1.02 | locus YEL061C, strain CIN8, stronger effect = lower value 1 | locus YER015W, strain faa2, stronger effect = lower value 1.01 | locus YER016W, strain bim1, stronger effect = lower value 1.02 | locus YER110C, stronger effect = lower value 0.969 | locus YER111C, strain swi4, stronger effect = lower value 1.02 | locus YER155C, strain BEM2 (second series), stronger effect = lower value 1.02 | locus YER155C, strain BEM2, stronger effect = lower value 0.992 | locus YER167W, strain BCK2, stronger effect = lower value 0.982 | locus YFR010W, strain ubp6, stronger effect = lower value 1.03 | locus YGL078C, strain dbp3, stronger effect = lower value 0.986 | locus YGL086W, strain mad1, stronger effect = lower value 0.955 | locus YGL167C, strain pmr1, stronger effect = lower value 1.02 | locus YGL173C, strain kem1, stronger effect = lower value 1.03 | locus YGL227W, strain vid30, stronger effect = lower value 1.01 | locus YGL240W, strain doc1, stronger effect = lower value 1.01 | locus YGL248W, strain PDE1, stronger effect = lower value 1.01 | locus YGL253W, strain hxk2, stronger effect = lower value 1.02 | locus YGR135W, strain pre9, stronger effect = lower value 1.01 | locus YGR252W, strain gcn5, stronger effect = lower value 1.09 | locus YHR013C, strain ard1, stronger effect = lower value 1.05 | locus YHR027C, strain rpn1, stronger effect = lower value 1.01 | locus YHR030C, strain SLT2, stronger effect = lower value 0.989 and 1.05 | locus YHR079C, strain IRE1 (second series), stronger effect = lower value 0.975 | locus YHR079C, strain IRE1, stronger effect = lower value 1.02 | locus YHR094C, strain hxt1, stronger effect = lower value 0.974 | locus YHR129C, strain ARP1, stronger effect = lower value 0.996 | locus YHR142W, strain chs7, stronger effect = lower value 1.02 | locus YHR200W, strain rpn10, stronger effect = lower value 0.998 | locus YIL066C, strain RNR3, stronger effect = lower value 0.998 | locus YIL073C, strain SPO22, stronger effect = lower value 0.963 | locus YIL125W, strain kgd1, stronger effect = lower value 0.972 | locus YIR030C, strain dcg1, stronger effect = lower value 0.989 | locus YJL092W, strain hpr5, stronger effect = lower value 1.02 | locus YJL095W, strain BCK1 (second series), stronger effect = lower value 1.01 | locus YJL095W, strain BCK1, stronger effect = lower value 1.02 and 1.01 | locus YJL115W, strain asf1, stronger effect = lower value 1.02 | locus YJL129C, strain trk1, stronger effect = lower value 1.03 | locus YJL134W, strain LCB3, stronger effect = lower value 0.994 | locus YJL154C, strain vps35, stronger effect = lower value 1.02 | locus YJL164C, strain tpk1, stronger effect = lower value 1.01 | locus YJL166W, strain qcr8, stronger effect = lower value 1.01 | locus YJL168C, strain set2, stronger effect = lower value 0.977 | locus YJL187C, strain SWE1 (second series), stronger effect = lower value 1.01 | locus YJL187C, strain SWE1, stronger effect = lower value 1.02 | locus YJR043C, strain POL32, stronger effect = lower value 1.03
